Here are results for 74 compounds from ChEMBL document CHEMBL4513216, “Probing the Open Global Health Chemical Diversity Library for Multistage-Active Starting Points for Next-Generation Antimalarials” (ACS Infect Dis, 2020).

Among all 69,000 compounds or so, about 8,600 (12%) showed an effect of 50% or more. This is one part of a sample in which strong results are shown more often than they occur.

The assay has as its system Plasmodium berghei. Briefly: Screen against P. berghei liver stage (PbLuc), transformed with Luciferase, at 10uM. Particulars: tested at 10 uM. It is filed as functional, HepG2.
`O=C(NCc1ccco1)[C@@]12CCO[C@@H]1CCN(C1CCC1)C2`: the INHIBITION is 29%.

Regarding `Cc1ccn(-c2ccnc(N3CCN(c4ncccn4)CC3)n2)n1`, the INHIBITION came to 44.9%.

For the compound `CCN(Cc1ccoc1)C(=O)C1CCN(C(=O)OC(C)(C)C)C1` (centres undefined), the INHIBITION is -12.4%.

As for `N#Cc1c(F)cccc1Nc1cnn(CC(=O)N2CCOCC2)c1`, the INHIBITION is recorded as 19.2%.

With `CCOC(=O)CN1C(=O)CN(S(C)(=O)=O)CCC(OC)c2ccccc21` (centres undefined), the INHIBITION amounted to 54.8%.

In the case of `O=C([C@H]1C[C@@H]2CCN(c3cccc(F)c3)C[C@H]2O1)N1CCCC1`, the INHIBITION came out at 89.5%.

With `CN(C(=O)CCC(F)(F)F)c1cccc2ncccc12`, the INHIBITION is given as 71.4%.

For the compound `CC(C)n1cc(CN2CCCN(C(=O)c3cc(Cl)c[nH]3)CC2)cn1`, the INHIBITION was 54.9%.

As to `O=C1CCCc2[nH]c(=O)c(C(=O)N(Cc3ccsc3)C3CC3)cc21`, the INHIBITION turned out to be 26.43%.

Turning to `CC(C)C(=O)N1CCc2c(CN(C)Cc3ccco3)cncc2C1`, the INHIBITION was found to be -11.2%.

In the case of `COC(=O)C(C)N(Cc1cc(=O)n(C)c(=O)n1C)C1CC1` (centres undefined), the INHIBITION is listed as -37.1%.

As to `COc1ccc(C(O)CNC(=O)NCc2nc(C)cs2)cc1` (centres undefined), the INHIBITION is on record as 9.14%.

Take `CO[C@H]1CN(C(C)C)C[C@@H]1NC(=O)Nc1cccc(SC)c1`: the INHIBITION is 12.6%.

Take `Cc1cccc(C(=O)N2CC[C@]3(C[C@H](OCc4ccccn4)CO3)C2)c1`: the INHIBITION was determined as 71.9%.

For the compound `CCOCCCNC(=O)Nc1ccc(F)c(C(N)=O)c1`, the INHIBITION worked out at 7.67%.

Consider `CCn1ccnc1CN1CCN(CCc2ccccn2)CC1C` (centres undefined), for which the INHIBITION turned out to be 13.8%.

With `O=c1c(NCCOCCO)c(N2CCN(c3ccccc3)CC2)c1=O`, the INHIBITION came out at 6.34%.

In the case of `CC(C(=O)NC(N)=O)N1CCN(c2ccc(C#N)cc2F)CC1` (centres undefined), the INHIBITION was -45%.

Take `Cn1ccc(C(=O)NCc2ccc(CN3CCCCC3)cc2)cc1=O`: the INHIBITION is given as -19.9%.

Regarding `CN(C)c1ncccc1CNC(=O)NCC(c1cccs1)N(C)C` (centres undefined), the INHIBITION is recorded as 23.2%.

`CCc1nnc(CN(CC)C(=O)C2CC(=O)N(C(C)(C)C)C2)o1` (centres undefined): the INHIBITION was determined as 35.8%.

For the compound `CNC(=O)C1CCN(c2ncnc3c2CCN(C(=O)C2CC2)C3)C1` (centres undefined), the INHIBITION is reported as 57.8%.

For the compound `CCOc1ccccc1N1CCN(CC2(O)CCCNC2)CC1` (centres undefined), the INHIBITION came out at 29.2%.

`CNC(=O)c1cn[nH]c1C1(C)CCCN(Cc2ccccn2)C1` (centres undefined): the INHIBITION was 17.1%.

For the compound `Cc1ccc2c(n1)N(CCn1cccn1)CCN(C(=O)CC1CC1)C2`, the INHIBITION is given as -1.64%.

As to `COCCCN1C(=O)CC[C@H]2CN(c3cc(C(N)=O)ccn3)CC[C@H]21`, the INHIBITION turned out to be 24.9%.

On to `CCn1cc(NC(=O)c2cc(C)nc(N3CCOCC3)n2)cn1`, for which the INHIBITION was determined as 15.35%.

For the compound `Fc1cnc(N2CC3(CCN(Cc4ccsc4)C3)C2)nc1`, the INHIBITION is 52%.

Turning to `O=C(C1CCCC1)N1C[C@@H]2CCN(c3cnccn3)C[C@@H]2C1`, the INHIBITION was 16.1%.

On to `O=C(O)c1c(-c2ccoc2)ncc2c1CCN(C1CCOC1)C2` (centres undefined), for which the INHIBITION is 21.6%.

`CCc1nnsc1C(=O)NC1CCN(CCOc2ccc(Br)cc2)CC1`: the INHIBITION is 80%.

In the case of `CCOCC1CN(Cc2cnn(C)c2)Cc2cnn(C)c21` (centres undefined), the INHIBITION amounted to 35.7%.

Turning to `CCOc1ccc(-c2nc(C(=O)NCC3CCOC3)cs2)cc1` (centres undefined), the INHIBITION came out at -16%.

As for `CN(C)S(=O)(=O)N1CCCC(c2nccn2Cc2cccnc2)C1` (centres undefined), the INHIBITION was 11.9%.

As to `NC(=O)c1ccnc(N2CCCC(CO)(Cc3ccccc3)C2)c1` (centres undefined), the INHIBITION is recorded as 10.1%.

Consider `Cc1cnc(N2C(=O)CSC2c2ccc(N(C)C)cc2)s1` (centres undefined), for which the INHIBITION is reported as 39.9%.

Take `COc1ccc(C)cc1NC(=O)C1CSc2ncc(C)c(=O)n2C1` (centres undefined): the INHIBITION is 5.36%.

As for `CN(C(=O)Nc1cccnc1)C1CCN(c2ccc(Cl)cc2)CC1`, the INHIBITION came out at 60.4%.

`CCN(CC)C(=O)c1nc2c(s1)CCN(C(=O)Nc1ccccc1)CC2`: the INHIBITION was found to be 58.3%.

Turning to `CCC(CNC(=O)c1ccccc1Br)N1CCc2ccccc2C1` (centres undefined), the INHIBITION amounted to 56.4%.

For `Cc1ccccc1CSc1nc(N)cc(N2CCOCC(CO)C2)n1` (centres undefined), the INHIBITION is recorded as 46.6%.

For `Cc1nn(C)c(Oc2cccc(F)c2)c1NC(=O)C1CCOCC1`, the INHIBITION came out at 62.9%.

Regarding `CNC(=O)c1cc2c(nc1NCC1CC1)CCN(S(C)(=O)=O)CC2`, the INHIBITION is -8.94%.

With `O=C1CO[C@@H]2CN(C3CCOCC3)C[C@H]2N1Cc1ccncc1`, the INHIBITION is on record as 73.6%.

As for `CCCn1cc(C(=O)NCc2nnc(-c3ccc(C)nc3)o2)c(C)n1`, the INHIBITION is reported as 14.6%.

In the case of `Cc1cc(C)n2c(CCCNS(=O)(=O)c3cccs3)nnc2n1`, the INHIBITION is given as 31.3%.

Take `Cc1ccccc1N1CCN(c2nc(N(C)C)nc3c2CCNC3)CC1`: the INHIBITION came out at 88.5%.

As for `Cc1ccc(C(=O)NC2CCN(Cc3noc(C(C)(C)C)n3)CC2)s1`, the INHIBITION is on record as -42.8%.

For the compound `COc1cc(S(=O)(=O)N2CCc3ccc(F)cc32)cc(C(=O)O)c1OC`, the INHIBITION came to 42.9%.

With `CC(C)(C)OC(=O)N1CCN(C(=O)CCn2cccn2)CC1`, the INHIBITION turned out to be 38.05%.

Turning to `Cc1ccc(OC2CCN(CCn3cncn3)CC2)cc1`, the INHIBITION is listed as 86.8%.

On to `CCCOc1cc(CNC(=O)Nc2ccccn2)ccn1`, for which the INHIBITION is recorded as 3.87%.

With `COC(=O)c1ccc(NC(=O)CCNCc2ccco2)cc1`, the INHIBITION is 36.5%.

With `Clc1ccc(Cc2nc(CNCCn3cccn3)cs2)cc1`, the INHIBITION came to 16.6%.

As to `CC(C)c1ccc(/C=C/CC(=O)NC2CCN(C(N)=O)CC2)cc1`, the INHIBITION came to 83.5%.

Consider `Cc1ncc2c(n1)CCN(CCCc1nc3ccccc3o1)C2`, for which the INHIBITION is listed as -65.2%.

As to `N#Cc1cccnc1NCc1ccc(S(=O)(=O)NCC2CCCO2)cc1` (centres undefined), the INHIBITION was 55.6%.

Take `Cc1cc(C)nc(C2CCCN2c2ccnc(C)n2)n1` (centres undefined): the INHIBITION amounted to 7.52%.

Regarding `Cc1nc2cc(F)cc(C(=O)N3CCN(CCO)CC3)c2nc1C`, the INHIBITION turned out to be -24%.

`NCc1cn(CC2CCCN(C(=O)NCc3ccc(Cl)cc3)C2)nn1` (centres undefined): the INHIBITION was found to be 45.8%.

Consider `COCC(=O)N1CCOC(c2cccc(-c3cncnc3)n2)C1` (centres undefined), for which the INHIBITION is 38.2%.

Consider `CCc1nc(Cn2c(=O)n(CC)c3ccccc32)no1`, for which the INHIBITION turned out to be 57.3%.

Turning to `O=C(Oc1ccccc1)N1CCC(CNS(=O)(=O)c2cccnc2)CC1`, the INHIBITION is listed as 18.2%.

As to `COc1ccc(-c2cc3nn(CC(N)=O)c(=O)n3c(C)n2)cc1`, the INHIBITION is 14.3%.

Regarding `Nc1nnnn1NCc1ccccc1C(F)(F)F`, the INHIBITION is -24.6%.

In the case of `Cn1ccnc1CN1CC[C@H](O)[C@@H](n2ccc(=O)[nH]c2=O)CC1`, the INHIBITION is on record as 22%.

Take `COCCC(=O)N1C[C@@H](c2ccccc2F)[C@@]2(CCCC(=O)N2)C1`: the INHIBITION was found to be 29.5%.

`CCC(C)N1Cc2c(C(=O)N3CCCC3)nn(C)c2C1` (centres undefined): the INHIBITION turned out to be 23.1%.

With `Cc1cc(CN2CC[C@H]3C[C@H](C)O[C@@H]3C2)no1`, the INHIBITION is 34.1%.

Turning to `CC(C)COCc1cncc2c1CCN(Cc1cnn(C)c1)C2`, the INHIBITION was 71.8%.

In the case of `CN(C)CC1[C@H]2CN(C(=O)c3cc(=O)[nH]c4ccc(F)cc34)C[C@@H]12` (some centres undefined), the INHIBITION is reported as 43%.

Regarding `COCC1CN(C(=O)c2cccc(C)n2)Cc2nccn2C1` (centres undefined), the INHIBITION turned out to be 24%.

As for `Cc1ccoc1C(=O)N1CC[C@H]2[C@H](C[C@@H](CN3CCCC3)N2C)C1`, the INHIBITION is given as 47.4%.

With `O=S(=O)(c1cccs1)N1CCCn2cnc(CO)c2C1`, the INHIBITION worked out at 26.3%.
